Results published in the supplement of paper PMC10849652.
The full data set covers some 8,800 targets. This sample favours those with a hit. About 0.5% of all pairs of compound and target were hits.

Tests used:
Assay in all cases: log2 fold change, soluble protein after heating vs DMSO (PISA); higher = thermal stabilisation; K562 lysate, 10 uM; active = over 0.2 and 3.5 SD of the protein, either way, in both replicates (recomputed)
nilotinib = compound: Cc1cn(-c2cc(NC(=O)c3ccc(C)c(Nc4nccc(-c5cccnc5)n4)c3)cc(C(F)(F)F)c2)cn1 [nilotinib]
How it was run: (§1)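 Quantification was by TMTpro 16plex LC-MS/MS with equalised channel sums, applied to the supernatant after 21,000xg for 90 min. Samples were crude K562 extract at 1 mg/mL protein in PBS pH 7.4 with 1 mM MgCl2, treated with 10 μM compound for 30 min, heated for 3 min across 48°C-58°C, pooled and brought to 0.5% NP-40 at 4°C. Values are log-two fold changes in thermal stability relative to solvent controls, from duplicates.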

[1] = compound: Cc1nc(Nc2n[nH]c3c2CN(C(=O)N[C@H](CN(C)C)c2ccccc2)C3(C)C)c2sccc2n1
How it was run: as §1

dasatinib = compound: Cc1nc(Nc2ncc(C(=O)Nc3c(C)cccc3Cl)s2)cc(N2CCN(CCO)CC2)n1 [dasatinib]
How it was run: as §1

[2] = compound: Cc1ncc(-c2ccnc(Nc3ccc(S(C)(=O)=O)cc3)n2)n1C(C)C
How it was run: as §1

[3] = compound: Cn1cc(-c2ccc3c(c2)CCN3C(=O)Cc2cccc(C(F)(F)F)c2)c2c(N)ncnc21
How it was run: as §1

quisinostat = compound: Cn1cc(CNCC2CCN(c3ncc(C(=O)NO)cn3)CC2)c2ccccc21 [quisinostat]
How it was run: as §1

tipifarnib = compound: Cn1cncc1[C@@](N)(c1ccc(Cl)cc1)c1ccc2c(c1)c(-c1cccc(Cl)c1)cc(=O)n2C [tipifarnib]
How it was run: as §1

[4] = compound: NC(=O)Nc1cc(-c2cccc(F)c2)sc1C(=O)N[C@H]1CCCNC1
How it was run: as §1

[5] = compound: NC(=O)c1cnc(N[C@@H]2CCCC[C@@H]2N)nc1Nc1cccc(-n2nccn2)c1
How it was run: as §1

[6] = compound: NC1(c2ccc(-c3nc4ccn5c(=O)[nH]nc5c4cc3-c3ccccc3)cc2)CCC1
How it was run: as §1

[7] = compound: NCC(=O)Nc1ccc(-n2nc(C(F)(F)F)cc2-c2ccc3c(ccc4ccccc43)c2)cc1
How it was run: as §1

vorinostat = compound: O=C(CCCCCCC(=O)Nc1ccccc1)NO [vorinostat]
How it was run: as §1

silmitasertib = compound: O=C(O)c1ccc2c(c1)nc(Nc1cccc(Cl)c1)c1ccncc12 [silmitasertib]
How it was run: as §1

[8] = compound: O=C1NC(=O)C(c2cnc3ccccn23)=C1c1cn2c3c(cc(F)cc13)CN(C(=O)N1CCCCC1)CC2
How it was run: as §1

entospletinib = compound: c1cn2cc(-c3ccc4cn[nH]c4c3)nc(Nc3ccc(N4CCOCC4)cc3)c2n1 [entospletinib]
How it was run: as §1

Measured: log2 fold change

CAMKK2 (UniProt Q96RR4)
inactive: nilotinib -0.038 | [1] 0.176 | dasatinib 0.031 | [2] 0.028 | [3] 0.023 | quisinostat -0.01 | tipifarnib -0.037 | [4] 0.1 | [5] -0.046 | [6] 0 | [7] 0.081 | silmitasertib 0.074 | [8] -0.02 | entospletinib 0.039
active: vorinostat -0.325

C1orf131 isoform 5 (UniProt Q8NDD1)
inactive: nilotinib -0.106 | [1] -0.059 | dasatinib 0.048 | [2] -0.135 | [3] 0.034 | quisinostat -0.103 | tipifarnib 0.073 | [4] -0.025 | [5] -0.035 | [6] 0.002 | [7] 0.059 | silmitasertib -0.025 | [8] 0.039 | entospletinib -0.013
active: vorinostat -0.445

CCDC32 isoform 2 (UniProt Q9BV29)
Chain of UniProt Q9BV29 (Q9BV29 whole entry, looked up): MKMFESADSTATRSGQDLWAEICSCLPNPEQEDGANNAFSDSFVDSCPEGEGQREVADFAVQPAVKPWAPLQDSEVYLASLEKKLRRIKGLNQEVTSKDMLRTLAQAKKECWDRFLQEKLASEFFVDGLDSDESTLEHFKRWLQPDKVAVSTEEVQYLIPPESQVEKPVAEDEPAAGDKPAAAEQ
inactive: nilotinib -0.009 | [1] 0.024 | dasatinib 0.021 | [2] 0.105 | [3] -0.001 | quisinostat -0.05 | tipifarnib 0.076 | [4] -0.028 | [5] -0.05 | [6] -0.03 | [7] 0.005 | vorinostat 0.058 | silmitasertib -0.044 | [8] 0.009 | entospletinib -0.042

CCNB1 (UniProt P14635)
Chain of UniProt P14635 (P14635 whole entry, looked up): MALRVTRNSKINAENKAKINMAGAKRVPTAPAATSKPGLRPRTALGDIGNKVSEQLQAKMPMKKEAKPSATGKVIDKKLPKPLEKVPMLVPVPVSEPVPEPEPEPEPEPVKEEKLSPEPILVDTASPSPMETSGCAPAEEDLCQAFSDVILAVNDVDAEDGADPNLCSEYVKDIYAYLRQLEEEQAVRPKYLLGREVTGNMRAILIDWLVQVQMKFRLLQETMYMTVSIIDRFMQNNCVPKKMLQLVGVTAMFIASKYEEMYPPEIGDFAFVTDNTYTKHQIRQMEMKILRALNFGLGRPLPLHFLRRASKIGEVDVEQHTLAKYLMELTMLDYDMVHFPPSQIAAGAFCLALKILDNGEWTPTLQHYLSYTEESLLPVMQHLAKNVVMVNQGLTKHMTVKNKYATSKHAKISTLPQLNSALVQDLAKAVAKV
active: [2] 0.369
inactive: nilotinib -0.04 | [1] 0.037 | dasatinib -0.016 | [3] -0.021 | quisinostat 0.035 | tipifarnib -0.005 | [4] 0.005 | [5] 0.165 | [6] 0.006 | [7] 0.05 | vorinostat -0.008 | silmitasertib -0.013 | [8] -0.02 | entospletinib -0.009

CCNA2 (UniProt P20248)
active: [2] 0.234
inactive: nilotinib -0.014 | [1] 0.064 | dasatinib 0.04 | [3] -0.051 | quisinostat -0.086 | tipifarnib -0.015 | [4] 0.005 | [5] 0.063 | [6] -0.021 | [7] 0.005 | vorinostat 0.075 | silmitasertib -0.06 | [8] -0.026 | entospletinib -0.011

CDAN1 (UniProt Q8IWY9)
Chain of UniProt Q8IWY9 (Q8IWY9 whole entry, looked up): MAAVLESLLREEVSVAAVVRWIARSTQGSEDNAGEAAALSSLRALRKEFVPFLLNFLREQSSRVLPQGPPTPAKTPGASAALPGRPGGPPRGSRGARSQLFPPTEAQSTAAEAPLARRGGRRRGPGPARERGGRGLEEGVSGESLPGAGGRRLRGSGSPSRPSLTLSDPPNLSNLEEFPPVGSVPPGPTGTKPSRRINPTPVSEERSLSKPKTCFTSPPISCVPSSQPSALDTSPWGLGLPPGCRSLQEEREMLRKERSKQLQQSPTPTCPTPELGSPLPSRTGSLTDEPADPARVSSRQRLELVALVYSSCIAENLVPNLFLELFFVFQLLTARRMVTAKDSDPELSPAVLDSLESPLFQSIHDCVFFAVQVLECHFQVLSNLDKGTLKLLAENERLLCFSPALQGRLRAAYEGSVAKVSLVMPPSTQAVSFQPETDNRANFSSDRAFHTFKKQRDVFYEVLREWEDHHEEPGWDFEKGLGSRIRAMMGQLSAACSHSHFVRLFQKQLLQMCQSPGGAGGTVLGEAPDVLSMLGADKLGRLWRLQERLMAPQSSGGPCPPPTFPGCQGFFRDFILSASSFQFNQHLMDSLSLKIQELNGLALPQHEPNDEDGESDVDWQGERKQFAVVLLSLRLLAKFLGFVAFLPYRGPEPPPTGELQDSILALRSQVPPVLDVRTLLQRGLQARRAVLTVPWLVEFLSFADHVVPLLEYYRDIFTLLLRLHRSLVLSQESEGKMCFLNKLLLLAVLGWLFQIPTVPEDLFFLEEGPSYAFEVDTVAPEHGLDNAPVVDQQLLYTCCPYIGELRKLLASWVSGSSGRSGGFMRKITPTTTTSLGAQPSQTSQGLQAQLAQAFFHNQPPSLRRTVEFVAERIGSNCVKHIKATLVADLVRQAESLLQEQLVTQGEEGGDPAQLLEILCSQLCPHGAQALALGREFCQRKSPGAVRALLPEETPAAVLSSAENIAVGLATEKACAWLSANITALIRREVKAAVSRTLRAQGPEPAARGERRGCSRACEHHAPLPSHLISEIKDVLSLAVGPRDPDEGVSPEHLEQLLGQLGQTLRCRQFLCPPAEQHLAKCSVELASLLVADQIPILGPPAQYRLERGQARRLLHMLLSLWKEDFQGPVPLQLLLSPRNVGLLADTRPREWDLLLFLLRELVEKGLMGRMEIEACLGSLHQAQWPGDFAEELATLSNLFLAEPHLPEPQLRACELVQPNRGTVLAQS
active: vorinostat -0.326
inactive: nilotinib -0.029 | [1] 0.022 | dasatinib -0.055 | [2] -0.014 | [3] -0.037 | quisinostat -0.09 | tipifarnib -0.026 | [4] 0.066 | [5] 0.017 | [6] -0.032 | [7] 0.019 | silmitasertib 0.05 | [8] 0.056 | entospletinib -0.006

CARS isoform 3 (UniProt P49589)
inactive: nilotinib -0.019 | [1] -0.007 | dasatinib -0.024 | [2] -0.007 | [3] 0.012 | quisinostat 0.048 | tipifarnib 0.007 | [4] 0.004 | [5] 0.001 | [6] -0.01 | [7] 0.018 | silmitasertib 0.018 | [8] -0.049 | entospletinib 0.008
active: vorinostat -0.254

CHCHD2 (UniProt Q9Y6H1)
Chain of UniProt Q9Y6H1 (Q9Y6H1 whole entry, looked up): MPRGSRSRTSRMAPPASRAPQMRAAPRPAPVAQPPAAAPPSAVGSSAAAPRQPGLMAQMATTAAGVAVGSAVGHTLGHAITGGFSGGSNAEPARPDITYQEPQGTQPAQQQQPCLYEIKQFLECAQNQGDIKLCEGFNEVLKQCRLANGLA
inactive: nilotinib -0.102 | [1] 0.039 | dasatinib 0.016 | [2] -0.075 | [3] 0.031 | quisinostat -0.049 | tipifarnib 0.058 | [4] -0.014 | [5] -0.029 | [6] 0.136 | [7] -0.022 | silmitasertib 0.044 | [8] -0.017 | entospletinib -0.06
active: vorinostat -0.301

BRD3 (UniProt Q15059)
Chain of UniProt Q15059 (Q15059 whole entry, looked up): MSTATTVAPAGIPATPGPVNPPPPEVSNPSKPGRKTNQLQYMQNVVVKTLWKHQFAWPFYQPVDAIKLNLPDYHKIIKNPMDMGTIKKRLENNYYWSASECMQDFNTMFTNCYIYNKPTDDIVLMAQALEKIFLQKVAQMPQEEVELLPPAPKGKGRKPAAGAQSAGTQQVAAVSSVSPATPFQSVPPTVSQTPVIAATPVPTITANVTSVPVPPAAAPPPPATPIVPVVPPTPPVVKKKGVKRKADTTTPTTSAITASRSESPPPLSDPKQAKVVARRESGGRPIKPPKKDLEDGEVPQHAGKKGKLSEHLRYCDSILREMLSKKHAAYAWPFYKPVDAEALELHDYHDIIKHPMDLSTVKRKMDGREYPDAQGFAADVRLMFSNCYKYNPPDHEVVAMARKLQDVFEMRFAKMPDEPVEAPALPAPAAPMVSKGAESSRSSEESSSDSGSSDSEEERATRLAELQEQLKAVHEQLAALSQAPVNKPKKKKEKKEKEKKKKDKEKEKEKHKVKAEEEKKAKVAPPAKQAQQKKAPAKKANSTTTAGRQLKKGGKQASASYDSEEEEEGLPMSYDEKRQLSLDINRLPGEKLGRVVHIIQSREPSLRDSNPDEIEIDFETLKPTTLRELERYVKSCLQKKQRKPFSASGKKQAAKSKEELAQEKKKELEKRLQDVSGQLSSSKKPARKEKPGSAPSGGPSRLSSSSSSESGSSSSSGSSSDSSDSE
inactive: nilotinib -0.069 | [1] 0.074 | dasatinib -0.011 | [2] 0.025 | [3] -0.018 | quisinostat 0.013 | tipifarnib 0.013 | [4] 0.066 | [5] -0.024 | [6] -0.185 | [7] 0.052 | vorinostat -0.117 | silmitasertib -0.146 | [8] 0.021 | entospletinib -0.018

CARNMT1 (UniProt Q8N4J0)
inactive: nilotinib 0.019 | [1] -0.016 | dasatinib 0.003 | [2] -0.019 | [3] 0.006 | quisinostat -0.173 | tipifarnib 0.011 | [4] 0.004 | [5] 0.019 | [6] -0.023 | [7] 0.005 | vorinostat 0.027 | silmitasertib 0.008 | [8] -0.028 | entospletinib -0.039

CAMK2B (UniProt Q13554)
active: [1] 0.399
inactive: nilotinib -0.026 | dasatinib -0.055 | [2] 0.026 | [3] 0.023 | quisinostat -0.205 | tipifarnib -0.035 | [4] 0.295 | [5] 0.089 | [6] -0.045 | [7] 0.014 | vorinostat -0.133 | silmitasertib -0.017 | [8] 0.056 | entospletinib -0.02

CDC16 (UniProt Q13042)
Chain of UniProt Q13042 (Q13042 whole entry, looked up): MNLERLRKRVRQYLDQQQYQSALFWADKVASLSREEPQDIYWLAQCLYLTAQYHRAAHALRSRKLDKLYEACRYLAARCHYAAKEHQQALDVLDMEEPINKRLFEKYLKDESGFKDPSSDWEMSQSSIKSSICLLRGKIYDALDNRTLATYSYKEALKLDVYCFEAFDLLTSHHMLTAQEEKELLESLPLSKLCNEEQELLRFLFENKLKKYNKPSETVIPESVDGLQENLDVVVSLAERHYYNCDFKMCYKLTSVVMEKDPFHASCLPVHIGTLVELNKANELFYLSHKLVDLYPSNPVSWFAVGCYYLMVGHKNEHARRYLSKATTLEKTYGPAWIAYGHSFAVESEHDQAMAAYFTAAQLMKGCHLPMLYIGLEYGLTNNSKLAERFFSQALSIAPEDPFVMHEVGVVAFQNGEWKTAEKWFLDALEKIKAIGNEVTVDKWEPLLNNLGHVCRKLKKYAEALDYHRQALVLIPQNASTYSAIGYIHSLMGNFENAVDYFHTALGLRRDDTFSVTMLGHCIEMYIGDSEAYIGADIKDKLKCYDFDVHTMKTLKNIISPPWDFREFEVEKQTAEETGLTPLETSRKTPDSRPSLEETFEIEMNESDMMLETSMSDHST
inactive: nilotinib -0.013 | [1] 0.023 | dasatinib -0.012 | [2] -0.027 | [3] 0.019 | quisinostat 0.01 | tipifarnib 0.017 | [4] 0.024 | [5] -0.019 | [6] -0.014 | [7] -0.068 | silmitasertib 0.023 | [8] -0.006 | entospletinib -0.015
active: vorinostat -0.265

CHCHD4 isoform 2 (UniProt Q8N4Q1)
Chain of UniProt Q8N4Q1 (Q8N4Q1 whole entry, looked up): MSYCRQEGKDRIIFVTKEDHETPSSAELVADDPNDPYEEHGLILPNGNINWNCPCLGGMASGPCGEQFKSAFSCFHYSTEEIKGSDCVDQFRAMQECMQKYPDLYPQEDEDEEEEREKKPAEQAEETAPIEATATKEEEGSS
inactive: nilotinib -0.029 | [1] 0.023 | dasatinib -0.035 | [2] -0.031 | [3] -0.018 | quisinostat -0.156 | tipifarnib 0.018 | [4] 0.032 | [5] -0.008 | [6] -0.028 | [7] 0.06 | vorinostat 0.207 | silmitasertib -0.145 | [8] -0.027 | entospletinib 0.01

BLOC1S6 (UniProt Q9UL45)
Chain of UniProt Q9UL45 (Q9UL45 whole entry, looked up): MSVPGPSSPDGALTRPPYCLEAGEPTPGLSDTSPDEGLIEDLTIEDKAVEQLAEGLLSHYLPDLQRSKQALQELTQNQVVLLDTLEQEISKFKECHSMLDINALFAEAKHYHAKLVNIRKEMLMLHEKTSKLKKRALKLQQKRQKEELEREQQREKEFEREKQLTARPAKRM
inactive: nilotinib -0.073 | [1] 0.036 | dasatinib 0.093 | [2] 0.093 | [3] -0.008 | quisinostat 0.042 | tipifarnib -0.063 | [4] -0.049 | [5] -0.023 | [6] 0.096 | [7] -0.022 | silmitasertib 0.004 | [8] 0.011 | entospletinib 0.046
active: vorinostat -0.386

C18orf25 (UniProt Q96B23)
Chain of UniProt Q96B23 (Q96B23 whole entry, looked up): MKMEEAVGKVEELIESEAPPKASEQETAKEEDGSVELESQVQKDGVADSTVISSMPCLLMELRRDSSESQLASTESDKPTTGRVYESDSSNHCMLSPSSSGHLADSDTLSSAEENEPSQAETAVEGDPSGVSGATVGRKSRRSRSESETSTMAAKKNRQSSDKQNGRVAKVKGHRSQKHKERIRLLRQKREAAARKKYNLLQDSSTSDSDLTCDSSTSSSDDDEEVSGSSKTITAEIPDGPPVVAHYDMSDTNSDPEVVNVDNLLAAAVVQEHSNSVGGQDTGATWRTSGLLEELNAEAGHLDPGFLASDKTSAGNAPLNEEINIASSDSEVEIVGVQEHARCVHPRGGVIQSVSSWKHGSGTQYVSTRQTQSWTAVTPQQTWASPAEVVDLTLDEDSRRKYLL
inactive: nilotinib 0.139 | [1] -0.014 | dasatinib -0.022 | [2] -0.018 | [3] 0.082 | quisinostat -0.007 | tipifarnib 0.003 | [4] 0 | [5] 0.011 | [6] -0.008 | [7] 0.03 | vorinostat 0.089 | silmitasertib -0.147 | [8] -0.034 | entospletinib 0.036

CDK5 (UniProt Q00535)
active: [2] 0.541 | silmitasertib 0.855
inactive: nilotinib -0.013 | [1] 0.23 | dasatinib 0.022 | [3] 0.019 | quisinostat -0.132 | tipifarnib 0.003 | [4] 0.044 | [5] 0.05 | [6] -0.112 | [7] -0.036 | vorinostat -0.232 | [8] 0.179 | entospletinib 0.036

CCNB2 (UniProt O95067)
inactive: nilotinib -0.053 | [1] 0.081 | dasatinib -0.016 | [3] -0.046 | quisinostat -0.081 | tipifarnib -0.029 | [4] 0.012 | [5] -0.038 | [6] 0 | [7] 0.01 | vorinostat -0.115 | silmitasertib -0.079 | [8] -0.08 | entospletinib 0.044
active: [2] 0.21

CDC7 (UniProt O00311)
inactive: nilotinib -0.049 | [1] 0.028 | dasatinib 0.029 | [2] 0.059 | [3] 0.001 | quisinostat -0.047 | tipifarnib -0.009 | [4] 0.015 | [5] -0.022 | [6] -0.016 | [7] 0.086 | vorinostat -0.152 | silmitasertib -0.077 | [8] -0.01 | entospletinib 0.007

CANX isoform 2 (UniProt P27824)
Chain of UniProt P27824 (P27824 whole entry, looked up): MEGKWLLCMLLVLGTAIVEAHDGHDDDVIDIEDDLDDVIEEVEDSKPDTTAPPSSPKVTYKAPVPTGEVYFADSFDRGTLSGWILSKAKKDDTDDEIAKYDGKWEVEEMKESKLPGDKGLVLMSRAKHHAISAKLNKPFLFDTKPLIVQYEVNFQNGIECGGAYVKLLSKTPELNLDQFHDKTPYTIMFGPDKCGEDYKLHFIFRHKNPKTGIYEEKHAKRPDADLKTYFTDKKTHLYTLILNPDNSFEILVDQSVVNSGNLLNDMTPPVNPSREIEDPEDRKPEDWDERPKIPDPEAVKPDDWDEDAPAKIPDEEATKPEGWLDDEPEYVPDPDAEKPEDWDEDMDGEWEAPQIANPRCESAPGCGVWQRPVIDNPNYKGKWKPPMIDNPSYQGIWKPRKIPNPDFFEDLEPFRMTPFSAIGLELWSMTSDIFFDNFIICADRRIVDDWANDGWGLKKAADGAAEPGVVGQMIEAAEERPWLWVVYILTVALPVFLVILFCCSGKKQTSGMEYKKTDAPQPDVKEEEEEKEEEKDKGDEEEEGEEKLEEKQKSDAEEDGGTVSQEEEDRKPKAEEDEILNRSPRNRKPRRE
inactive: nilotinib -0.006 | [1] 0.008 | dasatinib 0.012 | [2] -0.02 | [3] -0.02 | quisinostat -0.029 | tipifarnib -0.064 | [4] -0.011 | [5] -0.004 | [6] -0.011 | [7] 0.018 | vorinostat 0.131 | silmitasertib -0.004 | [8] -0.015 | entospletinib -0.004

CCDC25 (UniProt Q86WR0)
Chain of UniProt Q86WR0 (Q86WR0 whole entry, looked up): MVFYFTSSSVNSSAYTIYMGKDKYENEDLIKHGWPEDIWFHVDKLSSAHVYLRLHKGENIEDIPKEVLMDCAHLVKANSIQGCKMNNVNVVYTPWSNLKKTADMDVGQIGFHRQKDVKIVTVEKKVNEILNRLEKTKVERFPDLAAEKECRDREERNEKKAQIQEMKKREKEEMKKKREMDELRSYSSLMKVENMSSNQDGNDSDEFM
inactive: nilotinib 0.016 | [1] -0.023 | dasatinib -0.043 | [2] -0.021 | [3] -0.013 | quisinostat -0.039 | tipifarnib 0.002 | [4] 0 | [5] 0.024 | [6] -0.031 | [7] 0.025 | vorinostat 0.025 | silmitasertib -0.032 | [8] -0.011 | entospletinib 0.009
